From PubChem BioAssay

Assay: DUSP6 inhibitors restoring Erk phosphorylation by chemical complementation, primary imaging in DUSP6-transfected HeLa (AID 609)
Details: HeLa MKP-3 transfected, phospho-Erk imaging KS statistic; measured here: nuclear pErk red intensity z-score; at 10 µM; stronger effect = higher value; cells stimulated with TPA for 15 min

Row | Structure (SMILES) | z-score
1 | O=C1C=C(O)CC(c2cccs2)C1 (stereo not given) | -0.148
2 | Cc1c(C(Nc2ccccn2)c2ccccc2)c(=O)n(-c2ccccc2)n1C (stereo not given) | 1.12
3 | O=C(c1nsnc1-c1ccccc1O)N1CCCCC1 | 0.334
4 | Cc1cc(=O)oc(C)c1C(=O)N1CCN(C)CC1 | 0.815
5 | CCCOc1ccc(C2NC(=O)NC2=O)cc1 (stereo not given) | 0.505
6 | O=c1c(-c2ccc3c(c2)OCCO3)c(C(F)(F)F)oc2cc(O)cc(O)c12 | -0.0254
7 | Cn1c(=NCC(O)COc2ccccc2)sc2ccccc21 (stereo not given) | 0.805
8 | COc1cc(-c2cc(C(F)(F)F)n3ncc(C(=O)O)c3n2)cc(OC)c1OC | 0.038
9 | CCOC(=O)CSc1nc(-c2ccncc2)ccc1C#N | 0.758
10 | COc1ccc(OCC(O)Cn2c(Nc3cccc(C)c3)nc3c2c(=O)n(C)c(=O)n3C)cc1 (stereo not given) | -0.035
11 | CCCCn1c2nc3ccccc3nc2c2c(=O)n(CC(C)C)cnc21 | -0.343
12 | CCN(CC)S(=O)(=O)c1ccc2c(c1)c(C(=O)O)cn2C | -1.67
13 | CSc1nc(C)cc(OCCNS(=O)(=O)c2cc(C)ccc2C)n1 | -1.02
14 | CCOc1nc(SC(C(C)=O)C(=O)Nc2ccccc2)nc(N(C)C)n1 (stereo not given) | -1.33
15 | O=C(Oc1ccccc1N1C(=O)CCC1=O)c1ccco1 | 0.413
16 | Cc1cc(C)c(C#N)c(SCC(=O)NC2CC2)n1 | 0.0715
17 | COC(=O)c1ccccc1NC=C1C(=O)OC2(CCCCC2)OC1=O | -0.313
18 | Cc1cc(C)n(C(=O)CN2C(=O)CCC2=O)n1 | -0.956
19 | CN1C2C=C3C(C#N)=C(N)C(C#N)(C#N)[C@@H](c4ccsc4)[C@@H]3C1CC2 (stereo not given in full) | -0.0532
20 | Cc1ccc(/C=c2\sc3n(c2=O)CN(c2ccc(Br)cc2)CN=3)o1 | -1.08

Row | Structure (SMILES) | z-score
21 | Clc1ccccc1-c1nn2c(-c3ccccn3)nnc2s1 | -0.483
22 | CC(=O)NC1(C(F)(F)F)C(=O)Nc2c1c(=O)n(C)c(=O)n2C (stereo not given) | -0.0908
23 | CC(Sc1nc(N2CCCCC2)c2c(c1C#N)CCCC2)C(=O)O (stereo not given) | -1.09
24 | CCN(CC)CCCn1c(C)cc2c(c1=O)C(c1cccc(Cl)c1)C(C#N)=C(N)O2 (stereo not given) | 1.37
25 | CCCCOC(=O)CSc1nc(N)c(C#N)c(-c2ccc(OC)cc2)c1C#N | 1.46
26 | COc1ccc(N2CCN(C3CC(=O)NC3=O)CC2)cc1 (stereo not given) | -1.94
27 | O=C(c1ccco1)N1CCN(c2ncnc3c2[nH]c2ccccc23)CC1 | 0.509
28 | COc1ccc(OC)c(C2NC(=O)c3sc(=S)n(-c4ccccc4)c3N2)c1 (stereo not given) | 1.43
29 | CCOc1ccc(-c2nn3c(-c4ccc(OC)cc4)nnc3s2)cc1 | 0.0677
30 | c1cncc(-c2nnc3sc(C4CCCCC4)nn23)c1 | 0.328
31 | Cc1c(C(=O)O)c(=S)sn1CCOc1ccccc1 | 0.102
32 | CCC1(C)Cc2c(sc3c2c(=O)n(C)c2nnc(SCc4ccc5c(c4)OCO5)n32)CO1 (stereo not given) | -1.44
33 | CCCC(=O)N1CCN(c2nc(CC(C)C)c3c(c2C#N)CCC3)CC1 | 0.103
34 | COC(=O)c1c(C)noc1-c1cc(C)on1 | 0.322
35 | CN1c2ccccc2N(C)C1c1c(O)ccc2ccccc12 | 0.412
36 | O=C1CCC(=O)N1CN(C(=O)c1ccco1)c1ccc(Cl)c(Cl)c1 | 0.134
37 | CC(C)Oc1ccc(Cc2c(O)nc(NCCCN(C)C)[nH]c2=O)cc1 | -0.785
38 | CCCCOc1ccc(CSC(CC(=O)O)C(=O)O)cc1 (stereo not given) | 0.193
39 | COCc1cc(=O)[nH]c(Nc2nc3ccc(C)cc3o2)n1 | -0.0408
40 | CCOC(=O)CCCCC(=O)NC(CO)C(=O)NC (stereo not given) | -0.705
